Experiment [1] is described as follows: A549 cell viability effects, profiling panel, calcein-AM fluorescence, 48 h, basal (AID 1162). Further: test concentration not given here. Particulars: higher = more signal.
Experiment [2] is described as follows: adipocyte viability effects, profiling panel, cell-based, 3T3-L1 adipocytes, calcein-AM fluorescence, 48 h, basal (AID 1163). Further: test concentration not given here. The following applies: 3T3-L1 adipocytes viability, higher = more signal.
Experiment [3] is described as follows: HepG2 cell viability effects, profiling panel, calcein-AM fluorescence, 48 h, basal (AID 1164). Further: test concentration not given here. Particulars: higher = more signal.
The nature of experiment [4]: MM1S cell viability effects, profiling panel, calcein-AM fluorescence, 48 h, basal (AID 1165).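 Further: viability of MM1S multiple myeloma cells under basal unstimulated conditions; test concentration not given here.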 Particulars: higher = more signal.
The nature of experiment [5]: basal RPMI8226 viability, no added stimulus, profiling panel, cell-based, calcein-AM fluorescence, 48 h, PK04 Diversity Set (AID 1166).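 Further: cells grown under basal conditions without added stimulus; test concentration not given here.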 The following applies: RPMI8226 myeloma viability, higher = more signal.
A short description of experiment [6]: basal HepG2 mitochondrial membrane potential changes, profiling panel, cell-based, JC-1 fluorescence, 24 h, 100 nL compound (AID 1167). Further: test concentration not given here. Particulars: higher = more signal.
A short description of experiment [7]: basal 3T3-L1 adipocyte mitochondrial potential changes, profiling panel, cell-based, JC-1 fluorescence, 3T3-L1 adipocytes, 24 h, 100 nL compound (AID 1168). Further: test concentration not given here. The following applies: JC-1 mitochondrial fluorescence, higher = more signal, called active from +8 up or from −8 down.
Experiment [8] in a line: basal RPMI8226 mitochondrial membrane potential changes, profiling panel, cell-based, JC-1 fluorescence, 24 h, 100 nL compound (AID 1169). Further: test concentration not given here. The following applies: RPMI8226 myeloma, JC-1 mitochondrial potential fluorescence, higher = more signal.
Experiment [9] in a line: basal MM1S mitochondrial membrane potential changes, profiling panel, cell-based, JC-1 fluorescence, 24 h, 100 nL compound (AID 1170). Further: test concentration not given here. The following applies: higher = more signal.
The nature of experiment [10]: A549 lung cancer cell viability effects, profiling panel, resazurin fluorescence, 24 h, PK04 Diversity Set (AID 1171). Further: test concentration not given here. Particulars: higher = more signal, called active from +8 up or from −8 down. (Alamar Blue is a resazurin reagent that responds to reducing activity.)
Experiment [11] can be described thus: HepG2 liver cancer cell viability effects, profiling panel, resazurin fluorescence, 24 h, PK04 Diversity Set (AID 1172). Further: test concentration not given here. The following applies: higher = more signal.
Experiment [12] is described as follows: basal S. cerevisiae growth modulation, no modifier, primary screen, OD600, strain BY4716, 24 h, basal condition (AID 1173). The following applies: OD600, 24 h, higher = more signal, called active from +8 up or from −8 down.
The nature of experiment [13]: MM1S myeloma cell viability, profiling panel, resazurin fluorescence, basal, 24 h, PK04 Diversity Set (AID 1174).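 Further: MM1S multiple myeloma cell line; test concentration not given here.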 Particulars: higher = more signal, called active from +8 up or from −8 down.
The target of experiment [14] is Dihydroorotate dehydrogenase (quinone), mitochondrial (Plasmodium falciparum (isolate 3D7)) (UniProt Q08210). Nature of the experiment: PfDHODH enzyme inhibitors, primary screen, biochemical, C-terminal His tag, absorbance 600 nm (AID 1175).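 Further: recombinant parasite enzyme with a five histidine tag at its C terminus; test concentration not given here.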 Particulars: DCIP absorbance 600 nm, higher = more signal, called active from +8 up or from −8 down.
A short description of experiment [15]: P. aeruginosa biofilm formation inhibitors, primary screen, strain PAO1, LB-PBS medium, absorbance 600 nm (AID 1176). Further: test concentration not given here. Particulars: P. aeruginosa PAO1 growth/biofilm, A600, 12 h; higher = more signal.
Experiment [16] can be described thus: S. cerevisiae RM11-1a growth modifiers, primary screen, strain RM11-1a, OD600, basal, 24 h (AID 1177).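 Further: cultures grown under basal conditions with no added stressor; test concentration not given here.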 Particulars: OD600, 24 h, higher = more signal, called active from +8 up or from −8 down.
The nature of experiment [17]: E. coli acrAB mutant growth effects, primary screen, E. coli filamentation inducers, strain DRC39, OD650, 24 h (AID 1178).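 Further: growth measured as culture turbidity by optical density at 650 nm; test concentration not given here.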 The following applies: higher = more signal, called active from +8 up or from −8 down.
Experiment [18] can be described thus: E. coli acrAB mutant growth effects, primary screen, E. coli filamentation inducers, strain DRC39, OD650, 48 h (AID 1179).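 Further: screen aims at cell division blockers that make cells filament.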 Particulars: E. coli DRC39 delta-acrAB growth, higher = more signal, called active from +8 up or from −8 down.
A short description of experiment [19]: RPMI8226 myeloma cell viability, profiling panel, resazurin fluorescence, basal, 24 h, PK04 Diversity Set (AID 1180).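 Further: RPMI8826 multiple myeloma cell line at 5000 cells per well; test concentration not given here.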 Particulars: higher = more signal.
The target of experiment [20] is E3 ubiquitin-protein ligase XIAP (Homo sapiens) (UniProt P98170). Nature of the experiment: XIAP binders, primary screen, biophysical, small-molecule microarray, fluorescence 635 nm (AID 1181).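 Further: score merges 667 nm emission and signal to noise over triplicate slides.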 The following applies: small-molecule microarray binding, higher = more signal.

Active and inactive are the calls of the source. Unless noted, how the calls were made is not given here.

Chain of E3 ubiquitin-protein ligase XIAP (Homo sapiens) (P98170 whole entry, looked up): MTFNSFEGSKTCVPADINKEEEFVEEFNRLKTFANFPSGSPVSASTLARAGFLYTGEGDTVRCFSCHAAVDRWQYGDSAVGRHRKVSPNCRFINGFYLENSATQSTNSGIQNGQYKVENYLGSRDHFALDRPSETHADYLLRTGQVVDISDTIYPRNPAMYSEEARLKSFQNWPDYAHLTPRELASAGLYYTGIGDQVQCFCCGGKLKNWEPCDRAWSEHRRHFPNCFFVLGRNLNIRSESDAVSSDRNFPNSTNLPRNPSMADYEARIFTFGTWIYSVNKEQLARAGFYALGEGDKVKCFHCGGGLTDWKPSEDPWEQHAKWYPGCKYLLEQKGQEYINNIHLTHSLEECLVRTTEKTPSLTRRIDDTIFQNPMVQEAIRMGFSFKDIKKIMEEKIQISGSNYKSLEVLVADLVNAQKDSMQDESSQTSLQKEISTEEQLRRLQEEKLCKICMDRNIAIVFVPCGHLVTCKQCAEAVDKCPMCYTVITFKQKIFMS
Chain of Dihydroorotate dehydrogenase (quinone), mitochondrial (Plasmodium falciparum (isolate 3D7)) (Q08210 whole entry, looked up): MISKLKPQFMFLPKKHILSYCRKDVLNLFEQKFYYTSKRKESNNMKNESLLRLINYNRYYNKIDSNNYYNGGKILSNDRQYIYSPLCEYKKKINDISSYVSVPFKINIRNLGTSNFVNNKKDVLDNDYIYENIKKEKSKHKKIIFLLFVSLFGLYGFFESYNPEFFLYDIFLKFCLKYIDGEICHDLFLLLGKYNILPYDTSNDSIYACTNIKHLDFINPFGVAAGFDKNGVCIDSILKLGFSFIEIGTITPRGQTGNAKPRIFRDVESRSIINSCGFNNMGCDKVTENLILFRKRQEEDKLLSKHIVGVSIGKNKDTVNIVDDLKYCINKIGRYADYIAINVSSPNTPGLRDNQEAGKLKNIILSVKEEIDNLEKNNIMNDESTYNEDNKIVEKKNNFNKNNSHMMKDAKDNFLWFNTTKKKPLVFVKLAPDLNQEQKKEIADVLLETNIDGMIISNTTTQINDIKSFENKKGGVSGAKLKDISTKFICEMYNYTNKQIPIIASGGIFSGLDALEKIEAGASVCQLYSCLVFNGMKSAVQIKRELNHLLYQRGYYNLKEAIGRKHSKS

`CC(C)NC(=O)[C@@]1(c2ccc([N+](=O)[O-])cc2)CC(=O)N(C2CCCCC2)[C@@H]1c1ccc(CO)cc1`: the z-score in [1] is -0.68; in experiment [2], -0.773; in experiment [3], -0.297; in experiment [4] it was -0.0629; in [5], -0.402; in experiment [6], 1.46. Moreover, the z-score in experiment [7] is 1.4 (inactive); in [8] it was 0.172; in [9] it was -0.123; in [10], 1.38 (inactive); in experiment [11], 1.2; in [12], 0.178 (inactive). In addition, the z-score was 1.16 (inactive) in experiment [13]; -0.0249 (inactive) in experiment [15]; 0.852 (inactive) in experiment [16]; 0.389 (inactive) in experiment [17]; 1.29 (inactive) in experiment [18]; 0.367 in experiment [19]. Moreover, the results for the composite z-score in experiment [14] and in [20] were 1 (inactive) and 0.112, respectively.
For `C=CC[C@@H](OC(=O)Nc1ccc(SC)cc1)c1ccc(O)c(F)c1`, the z-score was 1.12 in experiment [1]; -0.475 in experiment [2]; -0.889 in [3]; -2.14 in experiment [4]; -1.75 in experiment [5]; -2.43 in experiment [6]. Moreover, the z-score in experiment [7] was 4.4 (inactive); in experiment [8] it was -0.343; in experiment [9], -1.04; in [10], -0.68 (inactive); in [11], -0.227; in experiment [12], -15.5 (active). For the same compound, the z-score in experiment [13] was -2.32 (inactive); in [15], 1.57 (inactive); in [16], -6.97 (inactive); in experiment [17], 1.75 (inactive); in [18], 1.38 (inactive); in [19], -0.872. The results for the composite z-score in experiment [14] and in [20] were -1.9 (inactive) and -0.02, respectively.
For `CN(C)c1ccc(C(O)C2C=CC3C(=O)NC(=O)C3N2Nc2ccccn2)cc1` (stereo not given), the z-score in experiment [1] is -0.8; in [2], -0.358; in experiment [3], -0.331; in [4], -0.286; in [5], -0.333; in [6], -1.21. Further, the z-score is -0.339 (inactive) in [7]; -0.492 in [8]; 0.468 in [9]; -0.348 (inactive) in experiment [10]; -0.8 in experiment [11]; 1.03 (inactive) in experiment [12]. Further, the z-score was -1.21 (inactive) in experiment [13]; 0.503 (inactive) in experiment [15]; 0.489 (inactive) in [16]; -0.738 (inactive) in experiment [17]; 0.0674 (inactive) in [18]; -1.79 in experiment [19]. The composite z-score in [14] was 0.957 (inactive); in experiment [20] it was 0.0726.
As for `CC(C)C[C@@H]1NC(=O)[C@@H]2C[C@H](C(=O)NCCCCCCN)[C@H](c3cccc(OCCO)c3)N2C1=O`, the z-score in [1] is -0.038; in experiment [2] it was 0.971; in experiment [3] it was -0.822; in experiment [4], 0.206; in [5], -0.703; in [6] it was -0.39. Further, the z-score in experiment [7] was 0.433 (inactive); in [8], -0.84; in experiment [9], 0.519; in [10], -0.862 (inactive); in experiment [11], -0.821; in [12], -0.568 (inactive). Besides, the z-score is 0.542 (inactive) in [13]; 0.379 (inactive) in experiment [15]; 0.473 (inactive) in experiment [16]; -0.0795 (inactive) in experiment [17]; -0.74 (inactive) in [18]; -0.0399 in experiment [19]. In addition, the composite z-score was 1.05 (inactive) in experiment [14] and 0.0264 in experiment [20].
Turning to `Cc1ccccc1C(O)C1C=CC2C(=O)NC(=O)C2N1Nc1ccccn1` (stereo not given), the z-score was -0.251 in [1]; -1.09 in [2]; -0.823 in [3]; -0.0706 in experiment [4]; -0.729 in [5]; -0.831 in experiment [6]. Also, the z-score is -0.654 (inactive) in [7]; 0.551 in experiment [8]; 0.365 in experiment [9]; -1.02 (inactive) in experiment [10]; -1.07 in [11]; 1.21 (inactive) in experiment [12]. Besides, the z-score in experiment [13] is -0.777 (inactive); in experiment [15], 0.543 (inactive); in experiment [16] it was 0.487 (inactive); in [17] it was -0.387 (inactive); in [18], -0.316 (inactive); in experiment [19] it was -0.489. Moreover, the values for the composite z-score in [14] and in experiment [20] were 1.57 (inactive) and 0.127, respectively.
For `CCOC(=O)C1=C[C@@H](C(C)(C)C)N(S(=O)(=O)c2ccc(C)cc2)[C@H]1c1cccc2ccccc12`, the z-score in experiment [1] was -1.35; in experiment [2], -0.15; in experiment [3], -1.62; in [4] it was -0.205; in [5] it was -2.97; in experiment [6], 3.37. Besides, the z-score in experiment [7] is 0.348 (inactive); in experiment [8] it was -0.919; in experiment [9], -0.541; in experiment [10] it was 0.828 (inactive); in experiment [11], -0.433; in experiment [12], 3.26 (inactive). Moreover, the z-score in experiment [13] was -0.835 (inactive); in experiment [15], 0.312 (inactive); in experiment [16], 3.01 (inactive); in [17] it was -0.624 (inactive); in [18] it was -0.511 (inactive); in [19] it was -2.66. For the same compound, the composite z-score in experiment [14] is 0.716 (inactive); in [20], 0.307.
In the case of `C=CCOC(=O)[C@@]1(Cc2ccccc2)C[C@H]2CO[C@H](c3ccc(OC)cc3)N2C1=O`, the z-score was 0.158 in experiment [1]; 0.223 in experiment [2]; -0.311 in experiment [3]; -0.657 in experiment [4]; -1.5 in [5]; -0.574 in experiment [6]. The z-score in experiment [7] was 0.437 (inactive); in [8], -0.272; in experiment [9] it was -0.47; in experiment [10] it was 0.864 (inactive); in [11], -0.352; in experiment [12] it was -2.69 (inactive). In addition, the z-score in experiment [13] is 0.437 (inactive); in experiment [15], 0.125 (inactive); in experiment [16], -1.1 (inactive); in experiment [17] it was -0.0115 (inactive); in [18] it was -0.187 (inactive); in experiment [19], 0.0399. Besides, the composite z-score in experiment [14] was -0.972 (inactive); in [20], -0.184.
Regarding `CO[C@H]1O[C@H](CO)[C@@H](OC(=O)CCc2ccccc2)[C@@H]2OC(=O)[C@@H](Cc3ccccc3)C/C=C/C[C@H](Cc3ccccc3)C(=O)O[C@@H]12`, the z-score in experiment [1] was 1.7; in [2] it was 0.271; in experiment [3], 0.514; in experiment [4] it was -0.753; in experiment [5], -0.711; in experiment [6], 0.358. Also, the z-score in experiment [7] is 0.669 (inactive); in [8], 0.578; in experiment [9], -0.946; in experiment [10] it was 1.2 (inactive); in experiment [11] it was 0.195; in experiment [12] it was -0.559 (inactive). Also, the z-score in experiment [13] was -0.887 (inactive); in [15], -0.661 (inactive); in [16], 0.532 (inactive); in experiment [17], 1.06 (inactive); in [18], 1.79 (inactive); in experiment [19] it was 0.943. Further, the composite z-score in experiment [14] was -1.53 (inactive); in experiment [20], 0.913.

(Values after PubChem BioAssay.)
